The supplement of paper PMC6089552
Out of some 3,200 compounds screened, about 300 (9.4%) showed activity. This is one part of a sample in which actives are shown more often than they occur.

Tested on: A673/TR/shEF
Assay: cell viability (LOESS-normalised, relative to median of negative controls) (log2 ratio); higher = more viable cells (less compound effect), active = hit call of the paper (over 3 MAD below the median)
Conditions: treatment time: 72 h
Summary of the method: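 A673/TR/shEF Ewing sarcoma cells were plated at 1,500 per well in 384-well plates and cultured with or without doxycycline, added 24 h before compounds, to induce EWS-FLI1 shRNA knockdown. Library compounds at two or more concentrations, alongside DMSO controls, were applied for three days. Cell viability was measured by CellTiter-Glo luminescence on an Envision reader. Readings were LOESS-corrected per plate, divided by the median of negative controls and log2-transformed, and hits were wells lying at least three median absolute deviations from the median of all screened wells.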

[1] = 0.25 µM, library screen: screen1, EWS-FLI1 expression: high (no doxycycline)
[2] = 0.25 µM, library screen: screen1, EWS-FLI1 expression: low (doxycycline-induced shRNA knockdown)
[3] = 2.5 µM, library screen: screen1, EWS-FLI1 expression: high (no doxycycline)
[4] = 2.5 µM, library screen: screen1, EWS-FLI1 expression: low (doxycycline-induced shRNA knockdown)
[5] = 0.25 µM, library screen: screen2, EWS-FLI1 expression: high (no doxycycline)
[6] = 0.25 µM, library screen: screen2, EWS-FLI1 expression: low (doxycycline-induced shRNA knockdown)
[7] = 2.5 µM, library screen: screen2, EWS-FLI1 expression: high (no doxycycline)
[8] = 2.5 µM, library screen: screen2, EWS-FLI1 expression: low (doxycycline-induced shRNA knockdown)

Measured: cell viability (log2)

CCNc1nc(Cl)nc(NC(C)C)n1
inactive: [1] 0.143 | [2] 0.0518 | [3] 0.132 | [4] 0.0856

CCC1(C2=NCCN2)Cc2ccccc2O1 (configuration not stated)
inactive: [5] 0.203 | [6] 0.0265 | [7] 0.184 | [8] 0.0979

CC[C@@]1([C@H]2O[C@H]([C@H]3O[C@@](O)(CO)[C@H](C)C[C@@H]3C)C[C@H]2C)CC[C@H]([C@@]2(C)CC[C@]3(C[C@H](O)[C@@H](C)[C@@H]([C@H](C)[C@H](OC)[C@@H](C)C(=O)O)O3)O2)O1
active: [3] -0.325
inactive: [1] -0.0386 | [2] 0.12 | [4] 0.0352

CO[C@@H]1C[C@@H](C[C@H]2CC[C@H](C)[C@H]([C@@H](C)C(=O)O)O2)O[C@]2(O[C@](C)([C@H]3CC[C@@](C)([C@@H]4O[C@@H]([C@H]5O[C@@](O)(CO)[C@H](C)C[C@@H]5C)C[C@@H]4C)O3)C[C@H]2C)[C@@H]1C
active: [3] -0.685
inactive: [1] 0.0701 | [2] 0.147 | [4] -0.0408

CN1CCc2cc(O)cc3c2C1Cc1ccc(O)c(O)c1-3 (configuration not stated)
inactive: [5] 0.248 | [6] 0.14 | [7] 0.197 | [8] 0.135

Nc1ccc2c(n1)[nH]c1ccccc12
inactive: [5] 0.156 | [6] 0.0674 | [7] 0.0702 | [8] 0.0934

Nc1ccc(CCN2CCN(c3cccc(C(F)(F)F)c3)CC2)cc1
inactive: [5] 0.0196 | [6] 0.0537 | [7] 0.131 | [8] 0.044

C[C@@H]1C[C@H]2CC(=O)[C@H]3CCCN4CCC[C@H]2[C@]34C1
inactive: [1] 0.103 | [2] 0.0455 | [3] 0.108 | [4] 0.0845

O=P1(N(CCCl)CCCl)NCCCO1 (configuration not stated)
inactive: 0.025 µM, library screen: screen2, EWS-FLI1 expression: high (no doxycycline) 0.105 | 0.025 µM, library screen: screen2, EWS-FLI1 expression: low (doxycycline-induced shRNA knockdown) 0.0824 | 0.103 µM, library screen: screen3, EWS-FLI1 expression: high (no doxycycline) 0.146 | 0.103 µM, library screen: screen3, EWS-FLI1 expression: low (doxycycline-induced shRNA knockdown) 0.0804 | [1] 0.11 | [2] 0.163 | [5] 0.137 | [6] 0.0863 | 0.308 µM, library screen: screen3, EWS-FLI1 expression: high (no doxycycline) 0.0638 | 0.308 µM, library screen: screen3, EWS-FLI1 expression: low (doxycycline-induced shRNA knockdown) 0.0134 | 0.926 µM, library screen: screen3, EWS-FLI1 expression: high (no doxycycline) 0.0846 | 0.926 µM, library screen: screen3, EWS-FLI1 expression: low (doxycycline-induced shRNA knockdown) 0.061 | [3] 0.228 | [4] 0.17 | [7] 0.122 | [8] 0.0525 | 2.8 µM, library screen: screen3, EWS-FLI1 expression: high (no doxycycline) 0.114 | 2.8 µM, library screen: screen3, EWS-FLI1 expression: low (doxycycline-induced shRNA knockdown) 0.0823 | 8.3 µM, library screen: screen3, EWS-FLI1 expression: high (no doxycycline) 0.0653 | 8.3 µM, library screen: screen3, EWS-FLI1 expression: low (doxycycline-induced shRNA knockdown) 0.1 | 25 µM, library screen: screen2, EWS-FLI1 expression: high (no doxycycline) 0.0276 | 25 µM, library screen: screen2, EWS-FLI1 expression: low (doxycycline-induced shRNA knockdown) 0.165 | 25 µM, library screen: screen3, EWS-FLI1 expression: high (no doxycycline) 0.071 | 25 µM, library screen: screen3, EWS-FLI1 expression: low (doxycycline-induced shRNA knockdown) 0.141

Cc1c(N)nc([C@H](CC(N)=O)NC[C@H](N)C(N)=O)nc1C(=O)N[C@H](C(=O)N[C@H](C)[C@@H](O)[C@H](C)C(=O)N[C@H](C(=O)NCCc1nc(-c2nc(C(=O)NCCC[S+](C)C)cs2)cs1)[C@@H](C)O)[C@@H](OC1OC(CO)C(O)C(O)C1OC1OC(CO)C(O)C(OC(N)=O)C1O)c1cnc[nH]1 (some centres not stated)
inactive: [1] 0.091 | [2] 0.105 | [3] 0.125 | [4] 0.052

C[C@]12CCC3C(CC[C@H]4C[C@H](O)CC[C@]34C)C1CC[C@@H]2O (some centres not stated)
inactive: [1] 0.158 | [2] 0.216 | [3] 0.201 | [4] 0.106

C[C@]12CC[C@H](O)C[C@H]1CC[C@@H]1[C@@H]2C[C@@H](O)[C@]2(C)[C@@H](C3=CC(=O)OC3)CC[C@]12O
inactive: [1] 0.0425 | [2] -0.036
active: [3] -0.488 | [4] -0.691

C[C@]12CC[C@@H](O)C[C@@H]1CC[C@@H]1[C@@H]2CC[C@]2(C)C(=O)CC[C@@H]12
inactive: [1] -0.00242 | [2] -0.00815 | [5] 0.137 | [6] 0.0672 | [3] 0.0414 | [4] 0.0708 | [7] 0.202 | [8] 0.0943

C[C@]12CC[C@H](O)C[C@H]1CC[C@@H]1[C@@H]2[C@H](O)C[C@]2(C)[C@@H](C3=CC(=O)OC3)CC[C@]12O
active: [3] -0.259 | [4] -0.409
inactive: [1] 0.0899 | [2] -0.0779

C[C@]12CC[C@H](O)C[C@@H]1CC[C@@H]1[C@@H]2CC[C@]2(C)C(=O)CC[C@@H]12
inactive: [1] 0.113 | [2] 0.0515 | [3] 0.101 | [4] 0.0566

C[C@]12CC[C@H](O)C[C@@H]1CC[C@@H]1[C@@H]2CC[C@]2(C)[C@@H](O)CC[C@@H]12
inactive: [1] 0.128 | [2] 0.00375 | [3] 0.117 | [4] 0.154

CN1C2C[C@H](OC(=O)[C@H](CO)c3ccccc3)CC1[C@@H](O)C2 (some centres not stated)
inactive: [1] 0.0376 | [2] 0.0137 | [3] 0.116 | [4] 0.0715
